gsp agonist – agonists of gsp mutant (McCune-Albright syndrome); 0.13% of 340,000 active; AID 624287; Potency, µM (titrated, usually from 76.9 µM), without a hit: at the highest dose activation (cAMP increase), usual class: activators; gsp mutant cells, cAMP HTRF, 30 min; active = well fitted activation curve with a large enough effect; inconclusive = small, poorly fitted or top-dose-only effect, or another doubt; inactive = no such curve, though single readings can be large or run the other way; cell line not stated here;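 also: phosphodiesterase inhibitor Ro 20-1724 added with compounds to block cAMP breakdown; potency is read from the fitted curve at half-maximal effect; nearly all actives have a fitted effect of over 60% in size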
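Cells stably selected in G418 were plated at 2000/well, grown 16-24 hr, then given compounds in DMSO with the PDE inhibitor […] (300 uM solution added) for 30 min at 37C; cAMP was read by HTRF.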
RXFP1 agonist – activates the human relaxin receptor RXFP1; Q9HBX9; Potency, µM (highest dose often 57.5 µM), inactives show at the highest dose activation, actives largely listed as activators; 0.3% of 370,000 active; HEK293T-RXFP1 cAMP TR-FRET, 30 min; response scale: percent of porcine relaxin response, buffer zero; active = well fitted activation curve with a large enough effect; inconclusive = small, poorly fitted or top-dose-only effect; also: potency is read from the fitted curve at half-maximal effect; % is scaled to controls: 0 for no effect and ±100 for the full control effect; nearly all actives have a fitted effect of over 60% in size
Target sequence (Q9HBX9 whole entry, looked up): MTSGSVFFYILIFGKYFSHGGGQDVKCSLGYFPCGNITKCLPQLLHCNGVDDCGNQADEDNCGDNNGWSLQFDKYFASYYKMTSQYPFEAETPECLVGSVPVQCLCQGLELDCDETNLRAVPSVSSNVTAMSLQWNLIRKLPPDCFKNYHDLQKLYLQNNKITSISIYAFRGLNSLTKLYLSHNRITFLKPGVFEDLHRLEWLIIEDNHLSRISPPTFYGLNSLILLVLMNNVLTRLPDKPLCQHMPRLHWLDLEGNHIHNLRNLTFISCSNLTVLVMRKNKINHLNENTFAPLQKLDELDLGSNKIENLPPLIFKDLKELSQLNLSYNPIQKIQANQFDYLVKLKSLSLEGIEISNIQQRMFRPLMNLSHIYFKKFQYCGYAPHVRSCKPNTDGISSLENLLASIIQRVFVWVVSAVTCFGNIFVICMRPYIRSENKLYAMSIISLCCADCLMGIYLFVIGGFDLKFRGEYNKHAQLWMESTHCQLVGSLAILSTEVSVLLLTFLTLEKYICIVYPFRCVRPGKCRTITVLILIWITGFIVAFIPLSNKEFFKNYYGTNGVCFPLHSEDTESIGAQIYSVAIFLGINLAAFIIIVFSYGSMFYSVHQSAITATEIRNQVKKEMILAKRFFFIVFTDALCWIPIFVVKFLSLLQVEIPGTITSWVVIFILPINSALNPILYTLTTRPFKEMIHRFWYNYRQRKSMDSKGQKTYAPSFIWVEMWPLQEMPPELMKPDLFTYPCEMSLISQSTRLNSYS
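HEK293T cells stably expressing RXFP1 were pretreated with the PDE4 inhibitor Ro 20174, exposed to compounds for 30 min at 37C, lysed, and cAMP was read by TR-FRET. Data normalized to buffer (basal) and 29 nM porcine relaxin (100%).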
gsp antag – gsp mutant antagonism | gsp-mutant cells, cAMP HTRF, 30 min | Potency, µM (highest dose often 76.9 µM), inactives show at the highest dose activity change, negative = inhibition, most hits filed as inhibitors | 0.4% of 340,000 active | AID 624288; calls by dose curve; cell line not stated here;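 also: intracellular cAMP measured with PDE inhibitor Ro 20-1724 present during compound exposure; potency is read from the fitted curve at half-maximal effect; % is scaled to controls: 0 for no effect and ±100 for the full control effect; nearly all actives have a fitted effect of over 65% in size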
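Cells in G418 medium, seeded 16-24 h, 37C; buffer exchange to DPBS + 1 mM CaCl2, 0.5 mM MgCl2, 0.05% BSA; cpds in DMSO + […] (300 uM stock), 30 min 37C; HTRF cAMP detection.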
RXFP1 antag – antagonists of human relaxin receptor RXFP1; Q9HBX9; HEK293-RXFP1, relaxin-stimulated cAMP HTRF, 30 min; stronger effect = lower value; activity change, negative = inhibition, % at 57.5 µM; 0.59% of 350,000 active;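 active = activity change of -60% or lower, but not beyond a set lower limit; inconclusive = change between -60% and -40%, or beyond the set limit; inactive = change above -40%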; also: % is scaled to controls: 0 for no effect and ±100 for the full control effect
* hit, by the source's call; ? = inconclusive; nt = not tested or not shown; + = active, no number; ! = a repeat was not active; [ ] = remark or other dose. An excerpt weighted towards active compounds, which were near 0.9% of everything screened.

SMILES | gsp agonist | RXFP1 agonist | gsp antag | RXFP1 antag
Cc1ccc(NC(=O)C2CCCN(S(=O)(=O)c3cccc4nsnc34)C2)c(C)c1 (configuration not stated) | nt | -1% | nt | nt
COC(=O)c1ccc2c(=O)n(CCCN3CCCC3=O)c(=S)[nH]c2c1 | ? | -1% | -11% | 24
Cn1c(=O)c2c(c3ccccc31)OC(C)(C)CC2 | -14%[15.4 µM] | 5% | +[activator] | -12
COc1ccc(CNC(=O)CN2C(=O)COc3ccc(S(=O)(=O)N4CCCCCC4)cc32)cc1 | nt | 1% | nt | 2
CC(C)C[C@@H]1[C@H](c2ccccc2)OC(=O)N1CCCN1CCCCCC1 | nt | nt | nt | -13
O=C(NC(=S)Nc1ccc2c(c1)OCCO2)c1ccccc1 | -31% | -1% | 32µM* | 0
O=C(Nc1cccc(-c2cnc3ccccc3n2)c1)C1CC(=O)N(c2ccccc2)C1 (configuration not stated) | 6%[15.4 µM] | 1% | ? | -73*
CC(=O)Oc1cccc(C)c1 | nt | nt | nt | 5
CC1Cc2ccccc2N1S(=O)(=O)c1nnc(NC(=O)c2ccccc2Br)s1 (configuration not stated) | nt | -2% | nt | -27
N#Cc1ccc(NC(=O)c2cc(-c3cccc(Cl)c3)on2)cc1 | nt | 1% | nt | -2
CCOc1ccccc1C(=O)NCC(=O)NCc1ccc(S(=O)(=O)N2CCOCC2)cc1 | 32µM* | 2% | -10% | -12
COc1ccccc1N1CCN(C(=O)c2cc3c(C)nc4ccccc4c3o2)CC1 | 7% | 1% | -27% | -62*
Cc1ccc(OCc2nnc(NC(=O)c3cccnc3)s2)cc1 | -1% | 0% | 7.9µM* | -2
O=C(c1ccc(CSc2nc3ccncc3n2Cc2cccc(F)c2)cc1)N1CCCCC1 | nt | 13% | nt | -5
O=C(Nc1cccc(Cl)c1)c1ccccc1 | 6% | 2% | 3% | nt
Cc1cccc(-c2nc3scc(CCNS(=O)(=O)c4ccc(Oc5ccccc5)cc4)n3n2)c1 | nt | 2% | nt | -11
CCN1C(=O)C2(C(C(=O)c3ccc(C)o3)=C(O)C(=O)N2CCCN2CCOCC2)c2ccccc21 (configuration not stated) | 9% | 15% | 3% | 8
CCCCN1C(C(=O)c2ccccc2)=C(OC(C)=O)c2ccccc2S1(=O)=O | nt | 3% | nt | -63*
CCOc1cc(-c2ccc(OC(=O)c3ccccc3Cl)c(OC)c2)cc(=O)c2c(C)oc(C)c12 | nt | -1% | nt | -73*
O=c1oc2ccc(Cl)cc2cc1-c1cn2c(n1)sc1ccccc12 | nt | -4% | nt | 0
CC(C)CC(=O)NC(=S)Nc1cccc2nsnc12 | -12%[15.4 µM] | 5% | ? | -70*
CCCOc1cccc(C2/C(=C(/O)c3ccc4c(c3)CC(C)O4)C(=O)C(=O)N2CCN2CCOCC2)c1 (configuration not stated) | ? | 25µM* | -3% | 17
CCc1cnc2c(c1SCC(=O)NCc1ccc(C)cc1)c(=O)n(C)c(=O)n2C | nt | -2% | nt | 8
Cc1nc2c(cnn2-c2ccccc2Cl)c(=O)n1-c1ccc(N2CCC(C)CC2)cc1 | 5% | 1% | 35µM* | 0
COc1ccc(NC(=O)CSCC(=O)Nc2ccc(S(=O)(=O)N3CCCCC3)cc2)cc1 | 20%[15.4 µM] | 1% | -5% | -64*
SMILES | gsp agonist | RXFP1 agonist | gsp antag | RXFP1 antag
Cc1cccc(Cn2c(CN3CCCC(C)C3)nc3c2c(=O)n(C)c(=O)n3C)c1 (configuration not stated) | nt | 3% | nt | -8
O=C(N/N=C1\C/C(=N\NC(=O)c2ccncc2)c2ccccc21)c1ccncc1 | 25µM* | 32µM* | -15% | -6
CCOc1ccc(NC(=O)N2CCOc3ccccc32)cc1 | nt | ? | nt | -6
CCOc1cc(/C=C2\SC(=S)N(NS(=O)(=O)c3ccccc3)C2=O)ccc1O | -49% | -16% | 25µM* | -18
CCCCCCCCNc1ncnc2ccccc12 | 5% | -2% | 0.89µM* | -10
Cc1cccc(C(=O)Nc2nc3nc(-c4ccccc4)cc(=O)n3[nH]2)c1 | nt | 2% | nt | -24
Cc1ccccc1N/N=C/c1sc(=O)n(Cc2cccc(C(=O)O)c2)c1Cl | ? | -2% | ? | -73*
CCOC(=O)C(=CNc1cc(C)ccc1[N+](=O)[O-])C(=O)OCC | -12% | 0% | ? | -7
COc1ccc2c(c1)O[C@@H](c1cccc(C(F)(F)F)c1)[C@H](OC(=O)N[C@H]1CCCc3ccccc31)C2=O | nt | 0% | nt | nt
CCN1C(=O)C2(C(C(=O)c3cc4ccccc4o3)=C(O)C(=O)N2CCCN2CCOCC2)c2ccccc21 (configuration not stated) | 106%[15.4 µM] | 16µM* | 20% | 48
COc1ccc(C2c3c(n(C)c4ccccc34)C(=O)N2CC(=O)Nc2ccccc2Cl)cc1 (configuration not stated) | nt | 5% | nt | -13
O=NN(CCCl)C(=O)NC1CCCCC1 | nt | nt | nt | 6
Cc1ccc(S(=O)(=O)c2cn(Cc3ccccc3)c3cc(N4CCOCC4)c(F)cc3c2=O)cc1 | nt | 4% | nt | -20
O=C(O)c1ccc(NC(=S)NC(=O)c2ccc(-c3ccccc3)cc2)cc1 | -23% | 1% | 20µM* | ?
COc1ccc(/C=C/C(=O)NNC(=O)c2cc(C)oc2C)cc1 | -1%[15.4 µM] | 3% | 5% | -62*
COc1ccc(N2Cc3cccc(C(=O)Nc4ccc(Cl)cc4)c3C2=O)cc1 | nt | 6% | nt | nt
O=[N+]([O-])c1ccc2nc(-c3ccncc3)[nH]c2c1 | 10µM* | 27% | -3% | 0
COc1ccccc1CN1CCC(CNC(=O)c2cnn(-c3ccc(C)c(C)c3)c2C2CCN(C(=O)OC(C)(C)C)CC2)CC1 | nt | 1% | nt | ?
COc1ccc(C(=O)Nc2ccc(Nc3ccccc3)cc2)cc1[N+](=O)[O-] | -11% | -1% | 28µM* | 3
Cc1ccc(C)c(N2CCN(C(=O)CCS(=O)(=O)c3ccc4c(c3)NC(=O)CO4)CC2)c1 | 8% | 4% | 50µM* | -17
CC(=O)Nc1ccc(NS(=O)(=O)c2cc([N+](=O)[O-])ccc2C)cc1 | 7%[15.4 µM] | 2% | nt | -4
O=C(Nc1ccc(Cl)cc1)Nc1cccc2nsnc12 | 5% | 4% | 40µM* | -35
CCOC(=O)c1c(C)[nH]sc1=S | 36%[15.4 µM] | 25µM* | 11% | 9
COc1ccc2c(C(=S)N(C)CC(=O)O)cccc2c1C(F)(F)F | nt | nt | nt | -3
O=C(NNc1nc(=O)c2cccnc2s1)c1ccccc1O | 47%[15.4 µM] | 16µM* | 21% | 13
Cc1ccnc(Nc2nc(-c3ccc(O)c(O)c3)cs2)c1 | 15% | 1% | -5% | ?
Cc1cc(C)c(S(=O)(=O)N2CCOC2CNC(=O)C(=O)NCc2ccccn2)c(C)c1 (configuration not stated) | -29% | -1% | 7% | 0
O=C(Nc1ccccc1N1CCOCC1)c1ccccc1NS(=O)(=O)c1ccc(F)c(F)c1 | -32% | 2% | 3.5µM* | 2
Cc1cccc(NC(=O)c2c(C)cc(C)nc2SCC(=O)c2ccccc2)c1 | nt | ? | nt | -15
COc1ccc(N(C(=O)c2snc(C(N)=O)c2N)C(C(=O)NCC2CCCO2)c2ccc(C)o2)cc1OC (configuration not stated) | -7% | -2% | -14% | -10

Screens deposited in PubChem BioAssay by National Center for Advancing Translational Sciences (NCATS).
